Compounds with a hit are over-represented: about 3.5% of the library has one in this group of screens.
GDH-TPI counter = GDH-TPI coupled enzyme inhibition counter-screen. GDH-TPI coupled enzyme counterscreen, NADH absorbance. inhibition, % at 4.8 µM. hit rate 1.2% among 360,000. AID 588335; in the data active = inhibition above about 30%;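 also: 0% = DMSO wells and 100% = wells lacking the enzyme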
Mtb FBA inh = inhibits M. tuberculosis FBA enzyme; P9WQA3; purified M. tuberculosis FBA, fluorescence read-out; inhibition, % at 1 µM; hit rate 2.3% among 360,000; AID 588726; in the data active = inhibition above about 27%;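 also: 0% = vehicle and 100% = reference inhibitor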
Mtb UGM inh = blocks M. tuberculosis UGM enzyme. purified UGM, fluorescence polarization probe displacement. inhibition, % at 10 µM. hit rate 0.06% among 320,000. P9WIQ1; in the data active = inhibition above about 10%, passing the limit was not always enough
Rv3671c protease = inhibitors of M. tuberculosis serine protease Rv3671c; AID 2606; inhibition, % at 5.96 µM; hit rate 0.048% among 320,000; in the data active = inhibition above about 38%;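 also: extracellular domain of Rv3671c used as enzyme; 0% = enzyme with DMSO and 100% = no enzyme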
Target sequence (P9WHR9 whole entry, looked up, the tested form may be a part): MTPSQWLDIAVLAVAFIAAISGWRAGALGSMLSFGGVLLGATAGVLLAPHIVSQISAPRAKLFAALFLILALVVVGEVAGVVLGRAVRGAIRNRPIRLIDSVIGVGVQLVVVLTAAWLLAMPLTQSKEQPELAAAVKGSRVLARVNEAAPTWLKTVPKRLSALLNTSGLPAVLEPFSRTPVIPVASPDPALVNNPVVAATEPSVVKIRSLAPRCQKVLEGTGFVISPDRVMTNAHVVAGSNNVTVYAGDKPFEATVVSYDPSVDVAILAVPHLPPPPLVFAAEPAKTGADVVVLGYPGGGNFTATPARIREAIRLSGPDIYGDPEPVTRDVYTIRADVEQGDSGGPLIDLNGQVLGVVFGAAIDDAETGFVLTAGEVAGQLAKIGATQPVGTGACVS
Numbers without * were called inactive.

How did c1ccc(CN2c3ccccc3-c3nc4ccccc4n3C2c2ccccn2)cc1 (centres undefined) do in these assays?
GDH-TPI counter: 5.2; Mtb FBA inh: 121.0*; Mtb UGM inh: 2.4; Rv3671c protease: -8.5

How did COCc1cc(C)n(CC(=O)Nc2cccc(C)c2)c(=O)c1C#N do in these assays?
GDH-TPI counter: 19.7; Mtb FBA inh: 4.3; Mtb UGM inh: 0.9; Rv3671c protease: -1.6

What do the screens show for `COc1cc(/C=C2\SC(=O)NC2=O)ccc1Oc1cnccn1`?
GDH-TPI counter: 35.8*; Mtb FBA inh: -1.9; Mtb UGM inh: -4.1; Rv3671c protease: -2.6

What do the screens show for `C/C(=N\Nc1nc2ccccc2[nH]1)c1ccc2c(c1)OCCO2`?
GDH-TPI counter: 13.1; Mtb FBA inh: 3.4; Mtb UGM inh: 1.2; Rv3671c protease: 6.0

Results for COc1ccc(CCNC(=O)CS(=O)(=O)c2cn(CC(=O)N3CCOCC3)c3ccccc23)cc1OC ?
GDH-TPI counter: 7.7; Mtb FBA inh: 0.3; Mtb UGM inh: -0.4; Rv3671c protease: 2.0

Results for O=C(CSc1ccc(F)cc1)Nc1ccc(C2SCCS2)cc1 ?
GDH-TPI counter: 4.7; Mtb FBA inh: 4.8; Mtb UGM inh: -2.4; Rv3671c protease: 3.8

How did CC(/C=N/NC(=O)c1cccs1)=C\c1ccco1 do in these assays?
GDH-TPI counter: -5.1; Mtb FBA inh: 1.2; Mtb UGM inh: -0.2; Rv3671c protease: -6.1

What do the screens show for `Cc1cc(C)c(C)c(S(=O)(=O)N(C)CCc2ccccn2)c1C`?
GDH-TPI counter: -2.9; Mtb FBA inh: -0.5; Mtb UGM inh: -0.1; Rv3671c protease: 3.1

How did O=C(O)c1ccc(/C=N/NC(=O)c2ccc3c(c2)OCCO3)cc1 do in these assays?
GDH-TPI counter: 28.4; Mtb FBA inh: -1.8; Mtb UGM inh: 0.8; Rv3671c protease: 1.1

Results for NC(=O)c1cccc(-c2coc3c(C(=O)NCCc4ccccc4)cccc23)c1 ?
GDH-TPI counter: -0.9; Mtb FBA inh: -3.0

What do the screens show for `O=C(CC1C(=O)NCCN1C(=O)Nc1ccccc1)Nc1cc(Cl)cc(Cl)c1` (centres undefined)?
GDH-TPI counter: 3.5; Mtb FBA inh: -1.2; Mtb UGM inh: -0.9; Rv3671c protease: 0.6

How did CCCc1cc(=O)oc2cc(OC(=O)CN3C(=O)NC4(CCCC4)C3=O)ccc12 do in these assays?
GDH-TPI counter: 16.2; Mtb FBA inh: active; Mtb UGM inh: 1.5; Rv3671c protease: 6.9

What do the screens show for `CN(C)C(CNC(=O)c1cccc(S(=O)(=O)N2CCN(c3ccc(F)cc3)CC2)c1)c1ccccc1` (centres undefined)?
GDH-TPI counter: 4.3; Mtb FBA inh: 2.5

How did CSCCC(NC(=O)COc1ccccc1)C(=O)OC(C)C(=O)Nc1ccccc1C (centres undefined) do in these assays?
GDH-TPI counter: 4.5; Mtb FBA inh: 2.7; Mtb UGM inh: -1.5; Rv3671c protease: 8.1

How did COc1cc(OCc2ccccc2)c2c(CCC(=O)O)cc(=O)oc2c1 do in these assays?
GDH-TPI counter: 21.6; Mtb FBA inh: active

How did COc1ccc(-c2nsc(C(=O)N(c3ccc(F)cc3)C(C(=O)NC3CCCC3)c3ccc(OC)cc3)c2N)cc1 (centres undefined) do in these assays?
GDH-TPI counter: 31.1*; Mtb FBA inh: -0.5; Mtb UGM inh: -2.3; Rv3671c protease: -9.5

Results for O=C(N/N=C\c1ccc(COc2ccc([N+](=O)[O-])cc2)o1)c1ccc(Cl)cc1 ?
GDH-TPI counter: 41.8*; Mtb FBA inh: -0.4; Mtb UGM inh: -0.1; Rv3671c protease: -50.6

How did Cc1cccc(C)c1NC(=O)CSc1nc(-c2ccco2)cc(C(F)(F)F)n1 do in these assays?
GDH-TPI counter: 33.3*; Mtb FBA inh: 1.8; Mtb UGM inh: 2.8; Rv3671c protease: 2.4

How did NC(=S)N/N=C/c1ccccc1OCc1cccc(Cl)c1 do in these assays?
GDH-TPI counter: 41.2*; Mtb FBA inh: -0.8; Mtb UGM inh: -1.9; Rv3671c protease: -1.7

Results for Cc1c(CC(=O)N2CCC(O)CC2)c(=O)oc2cc3c(cc12)CCC1(CCCCC1)O3 ?
GDH-TPI counter: 28.6; Mtb FBA inh: 180.8*

Results for Nc1ccc(-c2nc3ccc(N)cc3[nH]2)cc1 ?
GDH-TPI counter: 17.9; Mtb FBA inh: active; Mtb UGM inh: 2.2; Rv3671c protease: 6.7

Results for CC(=O)Oc1ccc(-c2cccc(C(=O)N(C)c3ccc(O)cc3)c2)cc1 ?
GDH-TPI counter: 8.3; Mtb FBA inh: 5.3; Mtb UGM inh: -1.8; Rv3671c protease: -0.9

What do the screens show for `CCc1cc(C(=O)c2ccc(C)cc2)c(NC(=O)CCl)s1`?
GDH-TPI counter: -1.5; Mtb FBA inh: -2.7; Mtb UGM inh: 60.5*; Rv3671c protease: -8.1

Results for N#Cc1nc(COc2ccc(F)cc2)oc1N1CCCC1 ?
GDH-TPI counter: 5.9; Mtb FBA inh: 1.0; Mtb UGM inh: -3.0; Rv3671c protease: 0.8

What do the screens show for `COc1ccc(NC(=O)c2cc3c(-c4ccc(OC)c(OC)c4)nn(C)c3s2)cc1OC`?
GDH-TPI counter: 38.0*; Mtb FBA inh: 2.1; Mtb UGM inh: 2.0; Rv3671c protease: 26.3

Results for O=[N+]([O-])c1ccc(-c2nc3ccc([N+](=O)[O-])cc3[nH]2)cc1 ?
GDH-TPI counter: 31.2*; Mtb FBA inh: 1.5; Mtb UGM inh: 0.9; Rv3671c protease: 3.0

What do the screens show for `Cc1c(C(=O)N2CCCCC2)sc(NC(=O)c2ccco2)c1C#N`?
GDH-TPI counter: 40.1*; Mtb FBA inh: -2.3; Mtb UGM inh: 1.0; Rv3671c protease: -3.2

How did COc1ccc(-n2ccc(=O)c(C(=O)Nc3ccc(S(=O)(=O)Nc4nccs4)cc3)n2)cc1 do in these assays?
GDH-TPI counter: 39.9*; Mtb FBA inh: 2.4; Mtb UGM inh: 0.4; Rv3671c protease: -15.2

What do the screens show for `Cc1ccc(/C=N/Nc2ccc(C(=O)O)cc2)s1`?
GDH-TPI counter: 47.6*; Mtb FBA inh: -1.7; Mtb UGM inh: 2.0; Rv3671c protease: -4.4

What do the screens show for `COc1ccc2cc3cc(C(=O)NCc4cccs4)oc3nc2c1`?
GDH-TPI counter: 31.1*; Mtb FBA inh: active; Mtb UGM inh: -1.3; Rv3671c protease: -23.4

How did C/C(=N\Nc1ccc2nncn2n1)c1cccs1 do in these assays?
GDH-TPI counter: 34.6*; Mtb FBA inh: 1.6; Mtb UGM inh: -1.3; Rv3671c protease: 3.0

Results for COc1ccccc1C(=O)N/C(=C\c1cn(C)c2ccccc12)C(=O)NCCN1CCOCC1 ?
GDH-TPI counter: 21.9; Mtb FBA inh: -1.5

What do the screens show for `COC(=O)c1cc(Cl)cc2c(C)c(C3(O)CCCCC3)[nH]c12`?
GDH-TPI counter: -6.0; Mtb FBA inh: 6.0; Mtb UGM inh: -1.2; Rv3671c protease: -18.6

How did CCC(C)NC(=O)c1cc2c(=O)n3ccccc3nc2s1 (centres undefined) do in these assays?
GDH-TPI counter: 17.1; Mtb FBA inh: active; Mtb UGM inh: 1.7; Rv3671c protease: 1.4

What do the screens show for `Cc1ccccc1OCc1nc(C#N)c(N2CCCC2)o1`?
GDH-TPI counter: -0.3; Mtb FBA inh: -0.6; Mtb UGM inh: 0.2; Rv3671c protease: 0.7

How did CCOC(=O)C1CCN(CC(=O)c2ccc(O)c(C)c2O)CC1 do in these assays?
GDH-TPI counter: 32.2*; Mtb FBA inh: 8.1; Mtb UGM inh: 2.9; Rv3671c protease: -3.5

What do the screens show for `N=c1c(C(=O)NCCc2ccccc2)cc2c(=O)n3ccccc3nc2n1CC1CCCO1` (centres undefined)?
GDH-TPI counter: 9.5; Mtb FBA inh: active; Mtb UGM inh: 0.5; Rv3671c protease: -3.9

Results for Nc1c(C(=O)NCCN2CCOCC2)c2nc3ccccc3nc2n1CCc1ccccc1F ?
GDH-TPI counter: 26.9; Mtb FBA inh: 124.3*; Mtb UGM inh: -2.7; Rv3671c protease: -1.2

What do the screens show for `Cc1c(NS(=O)(=O)c2ccc3c(c2)OCCO3)cccc1-c1nc2cccnc2s1`?
GDH-TPI counter: 11.5; Mtb FBA inh: 1.6; Mtb UGM inh: -1.4; Rv3671c protease: -11.7

Compound activity (PubChem)
